Source: PubChem BioAssay (NCATS)
Inconclusive results are not listed. Activity calls are given as the source filed them. Calls follow the shape of the dose curve; as a rule, active = well fitted curve in the direction sought with a large enough effect; inconclusive = small, poorly fitted or top-dose-only effect, or another doubt; inactive = no such curve, though single readings can be large; an effect the other way counts as inactive or inconclusive.

Key:
[1] = molecular target: Rap guanine nucleotide exchange factor 3 (Homo sapiens) (UniProt O95398); assay: Confirmatory qHTS for agonist of cAMP-regulated guanine nucleotide exchange factor 3 (EPAC1) (AID 1645881);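 also: EPAC1 catalysed release of BODIPY-GDP from Rap1B seen as fluorescence loss; 100% = effect of cAMP agonist control; nearly all actives have a fitted effect of over 75% in size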
Sequence of Rap guanine nucleotide exchange factor 3 (Homo sapiens) (O95398 whole entry, looked up): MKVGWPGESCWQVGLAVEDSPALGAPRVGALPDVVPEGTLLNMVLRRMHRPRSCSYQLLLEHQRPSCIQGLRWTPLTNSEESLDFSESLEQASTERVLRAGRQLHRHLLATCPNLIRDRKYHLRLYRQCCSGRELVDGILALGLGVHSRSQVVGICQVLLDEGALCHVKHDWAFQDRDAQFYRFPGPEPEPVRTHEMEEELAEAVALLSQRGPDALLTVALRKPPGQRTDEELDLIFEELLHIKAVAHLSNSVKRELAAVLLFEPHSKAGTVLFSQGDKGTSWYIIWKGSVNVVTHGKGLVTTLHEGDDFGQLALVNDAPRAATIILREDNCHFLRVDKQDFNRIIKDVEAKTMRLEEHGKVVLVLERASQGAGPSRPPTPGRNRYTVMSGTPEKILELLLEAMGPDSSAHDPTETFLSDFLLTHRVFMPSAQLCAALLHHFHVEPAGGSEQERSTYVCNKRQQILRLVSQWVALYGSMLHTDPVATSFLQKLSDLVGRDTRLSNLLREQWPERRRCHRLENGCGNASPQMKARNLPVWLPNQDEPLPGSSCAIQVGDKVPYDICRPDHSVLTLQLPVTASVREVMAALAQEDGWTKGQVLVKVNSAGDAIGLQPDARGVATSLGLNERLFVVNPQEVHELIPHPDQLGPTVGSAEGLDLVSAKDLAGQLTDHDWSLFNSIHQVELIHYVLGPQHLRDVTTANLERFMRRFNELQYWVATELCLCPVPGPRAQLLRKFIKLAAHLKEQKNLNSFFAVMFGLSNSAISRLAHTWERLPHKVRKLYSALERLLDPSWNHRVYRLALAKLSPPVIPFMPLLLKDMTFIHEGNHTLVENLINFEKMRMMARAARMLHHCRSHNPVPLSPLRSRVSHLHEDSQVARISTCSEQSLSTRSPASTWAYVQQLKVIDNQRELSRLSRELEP

[2] = molecular target: Rap guanine nucleotide exchange factor 4 (Homo sapiens) (UniProt Q8WZA2); assay: Confirmatory qHTS for agonist of cAMP-regulated guanine nucleotide exchange factor 4 (EPAC2) (AID 1645884);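 also: nucleotide exchange releases bodipy-GDP from Rap1 and this lowers its fluorescence; % is scaled to controls: 0 for no effect and ±100 for the full control effect; nearly all actives have a fitted effect of over 65% in size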
Sequence of Rap guanine nucleotide exchange factor 4 (Homo sapiens) (Q8WZA2 whole entry, looked up): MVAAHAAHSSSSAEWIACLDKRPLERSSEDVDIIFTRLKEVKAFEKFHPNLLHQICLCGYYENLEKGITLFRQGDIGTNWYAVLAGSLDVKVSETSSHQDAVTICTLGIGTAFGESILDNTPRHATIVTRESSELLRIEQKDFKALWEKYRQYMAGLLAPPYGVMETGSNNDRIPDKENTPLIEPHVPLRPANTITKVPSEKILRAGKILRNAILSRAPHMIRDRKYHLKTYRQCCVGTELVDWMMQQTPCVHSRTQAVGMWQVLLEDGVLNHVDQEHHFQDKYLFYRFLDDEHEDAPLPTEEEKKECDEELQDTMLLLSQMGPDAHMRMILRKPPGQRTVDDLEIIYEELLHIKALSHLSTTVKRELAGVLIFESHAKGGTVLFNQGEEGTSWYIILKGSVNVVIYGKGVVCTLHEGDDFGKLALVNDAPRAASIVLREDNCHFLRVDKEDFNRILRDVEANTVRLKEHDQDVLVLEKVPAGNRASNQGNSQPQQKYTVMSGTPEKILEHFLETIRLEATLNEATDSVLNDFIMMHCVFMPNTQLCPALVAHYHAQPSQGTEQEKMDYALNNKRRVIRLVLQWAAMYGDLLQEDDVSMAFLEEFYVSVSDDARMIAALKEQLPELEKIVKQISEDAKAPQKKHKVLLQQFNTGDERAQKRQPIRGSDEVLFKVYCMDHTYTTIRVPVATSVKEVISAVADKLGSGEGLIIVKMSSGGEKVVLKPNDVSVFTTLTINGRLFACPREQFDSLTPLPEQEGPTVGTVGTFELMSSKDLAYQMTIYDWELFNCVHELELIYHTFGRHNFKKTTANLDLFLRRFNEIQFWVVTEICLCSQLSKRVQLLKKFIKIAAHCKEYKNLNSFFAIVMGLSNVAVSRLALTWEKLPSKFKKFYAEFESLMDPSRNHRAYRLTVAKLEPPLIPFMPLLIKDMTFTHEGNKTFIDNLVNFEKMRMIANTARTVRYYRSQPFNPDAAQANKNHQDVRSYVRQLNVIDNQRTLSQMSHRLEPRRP

[3] = molecular target: Rap guanine nucleotide exchange factor 4 (Homo sapiens) (UniProt Q8WZA2); assay: Confirmatory qHTS for antagonist of cAMP-regulated guanine nucleotide exchange factor 4 (EPAC2) (AID 1645885); also: nearly all actives have a fitted effect of over 25% in size; also: potency is read from the fitted curve at half-maximal effect; as to activity change, negative = inhibition: % is scaled to controls: 0 for no effect and ±100 for the full control effect
[4] = molecular target: Rap guanine nucleotide exchange factor 3 (Homo sapiens) (UniProt O95398); assay: Counterscreen qHTS for antagonist of cAMP-regulated guanine nucleotide exchange factor 3 (EPAC1) (AID 1645888);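 also: fluorescence loss as bound BODIPY-GDP is released from Rap1B; % of control where 0% means no effect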
Procedure, shortened: (§1)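 Measured: fluorescence of BODIPY-GDP bound to Rap1B, which falls as exchange proceeds. Conditions include 50 uM competing GDP, 5 and 30 min reads, and a later cAMP challenge for antagonist detection.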

[5] = molecular target: Rap guanine nucleotide exchange factor 3 (Homo sapiens) (UniProt O95398); assay: Counterscreen qHTS for agonist of cAMP-regulated guanine nucleotide exchange factor 3 (EPAC1) (AID 1645889); also: % of control where 0% means no effect; nearly all actives have a fitted effect of over 40% in size
Procedure, shortened: as §1

CCc1cccc(C)c1Nc1c(-c2ccsc2)nc2ncccn12
inactive: Potency [1] | Potency [2] | outcome [3] inactive [at 12.7 µM] | Potency [4] | Potency [5]

O=C(CSc1ccc(-c2ccco2)nn1)c1ccc(F)cc1
inactive: Potency [1] | Potency [2] | Potency [3] | Potency [4] | Potency [5]

COc1ccccc1Cc1c(-c2ccco2)nc2cc(C)c(Br)c(C)n12
inactive: Potency [1] | activation [2] 3.49% [at 17.1 µM, percent relative to cAMP agonist control] | Potency [3] | activity change, negative = inhibition [4] -0.951% [at 30.8 µM] | activation [5] 13.6% [at 30.8 µM]

C=Cc1ccc(Cn2nc(-c3ccccc3)ccc2=O)cc1
inactive: Potency [1] | activation [2] -8.97% [at 17.1 µM, percent relative to cAMP agonist control] | Potency [3] | activity change, negative = inhibition [4] -16.6% [at 30.8 µM] | activation [5] 15.7% [at 30.8 µM]

CN(CC(=O)Nc1ccccc1C(F)(F)F)C(=O)c1cc(-c2cccs2)nn1-c1ccccc1
inactive: Potency [1] | Potency [2] | Potency [3] | Potency [4] | Potency [5]

COc1cccc(C(=O)Nc2nnc(S(=O)(=O)Nc3cccc(C)c3)s2)c1
inactive: Potency [1] | Potency [2] | Potency [3] | Potency [4] | Potency [5]

O=[N+]([O-])c1cc2c(cc1CN1CCN(CCOCCO)CC1)OCO2
inactive: Potency [1] | Potency [2] | Potency [3] | Potency [4] | Potency [5]

CC(C)(C)NC(=O)NC(=O)CN1CCN(S(=O)(=O)c2ccc3c(c2)CCCC3)CC1
inactive: Potency [1] | activation [2] -5.51% [at 17.1 µM, percent relative to cAMP agonist control] | Potency [3] | activity change, negative = inhibition [4] -44% [at 30.8 µM] | activation [5] 6.75% [at 30.8 µM]

O=C(Nc1nc(-c2cc(F)ccc2F)cs1)C1=COCCO1
inactive: Potency [1] | Potency [2] | Potency [3] | Potency [4] | Potency [5]

O=C(CSc1nc2ccsc2c(=O)n1NC(=O)c1ccccc1)Nc1nccs1
inactive: Potency [1] | Potency [2] | Potency [3] | Potency [4] | Potency [5]

O=C(Nc1ccc(NC(=O)c2ccco2)c(Cl)c1)c1ccc2c(c1)OCCO2
inactive: Potency [1] | Potency [2] | Potency [3] | Potency [4] | Potency [5]

CCCCNC(=O)COC(=O)c1c2c(nc3ccccc13)CCC2
inactive: Potency [1] | Potency [2] | Potency [3] | Potency [4] | Potency [5]

CCOC(=O)c1ccccc1NC(=O)CSc1nc2c(sc(=S)n2CC)c(=O)[nH]1
inactive: Potency [1] | activation [2] 5.86% [at 17.1 µM, percent relative to cAMP agonist control] | Potency [3] | activity change, negative = inhibition [4] -2.38% [at 30.8 µM] | activation [5] 10.2% [at 30.8 µM]

CC(C)CCNc1nc(-c2ccco2)c2c(c1C#N)CCCC2
inactive: Potency [1] | Potency [2] | Potency [3] | Potency [4] | Potency [5]

COc1ccccc1/C=C1\SC(=S)N(CCC(=O)Nc2ccc(C(=O)O)c(O)c2)C1=O
inactive: Potency [1] | activation [2] 4.12% [at 17.1 µM, percent relative to cAMP agonist control] | Potency [3] | activity change, negative = inhibition [4] -13.3% [at 30.8 µM] | activation [5] 10.4% [at 30.8 µM]

Cc1cccc(CN2C(=O)c3ccccc3Sc3ccc(C(=O)N4CCCC4)cc32)c1
inactive: Potency [1] | Potency [2] | Potency [3] | Potency [4] | Potency [5]

O=c1[nH]n2c(=O)c3c([nH]c2c1N=Nc1cccc(Cl)c1)CCCC3
inactive: Potency [1] | activation [2] -16.2% [at 17.1 µM, percent relative to cAMP agonist control] | Potency [3] | activity change, negative = inhibition [4] -25.4% [at 30.8 µM] | activation [5] -2.93% [at 30.8 µM]

CCOC(=O)C(C)Sc1nc(-c2ccco2)cc(C(F)(F)F)c1C#N (stereo not given)
inactive: Potency [1] | activation [2] 0.901% [at 17.1 µM, percent relative to cAMP agonist control] | Potency [3] | activity change, negative = inhibition [4] -10.8% [at 30.8 µM] | activation [5] 0.691% [at 30.8 µM]

O=C(O)c1sccc1SCc1ccc(Cl)c(Cl)c1
inactive: Potency [1] | Potency [2] | Potency [3] | Potency [4] | Potency [5]

C=CCn1c(C)cc(C2=NNC(=Nc3ccc(C)cc3)SC2)c1C
inactive: Potency [1] | Potency [2] | Potency [3] | Potency [4] | Potency [5]

CCCCNC(=O)CN1CCN(c2ncc(NC(=O)c3ccc(Cl)cc3)cc2C(=O)O)CC1
inactive: Potency [1] | Potency [2] | Potency [3] | Potency [4] | Potency [5]

Cc1ccc(C)c(-c2ccc(=O)n(Cc3ccc(F)cc3Cl)n2)c1
inactive: Potency [1] | Potency [2] | Potency [3] | Potency [4] | Potency [5]

Cc1cccc(C(=O)c2c(N)sc3c2CCCC3)c1
inactive: Potency [1] | activation [2] -0.129% [at 17.1 µM, percent relative to cAMP agonist control] | Potency [3] | activity change, negative = inhibition [4] -3.46% [at 30.8 µM] | activation [5] 9.69% [at 30.8 µM]

CCn1c(SCC(=O)Nc2sc3c(c2C(N)=O)CCC(C)C3)nnc1-c1ccco1 (stereo not given)
inactive: Potency [1] | Potency [2] | Potency [3] | Potency [4] | Potency [5]

COc1cccc(C(NC(C)=O)c2ccc3cccnc3c2O)c1 (stereo not given)
active: Potency [3] 19 µM
inactive: Potency [1] | Potency [2] | Potency [4] | Potency [5]

CC1=C(C(=O)OC(C)C)C(c2ccc(C)o2)C(C(=O)OC(C)C)=C(C)N1
inactive: Potency [1] | Potency [2] | Potency [4] | Potency [5]
active: Potency [3] 30.1 µM

O=C1C=C(NCc2ccccc2)c2ccccc2C1=O
active: Potency [3] 15.1 µM
inactive: Potency [1] | Potency [2] | Potency [4] | Potency [5]

COc1ccc(/C=N/NC(=O)c2cc(C(C)(C)C)[nH]n2)cc1COc1ccc(F)cc1F
inactive: Potency [1] | activation [2] 3.4% [at 17.1 µM, percent relative to cAMP agonist control] | Potency [3] | activity change, negative = inhibition [4] -14.1% [at 30.8 µM] | activation [5] 19.8% [at 30.8 µM]

O=[N+]([O-])c1ccc(NS(=O)(=O)c2ccc(Cl)c(Cl)c2)cc1
inactive: Potency [1] | Potency [2] | Potency [3] | Potency [4] | Potency [5]

O=C(Cc1ccc(Cl)cc1)Nc1cccc(C(=O)Nc2ccccc2C(=O)O)c1
inactive: Potency [1] | activation [2] 8.25% [at 17.1 µM, percent relative to cAMP agonist control] | Potency [3] | activity change, negative = inhibition [4] -15.6% [at 30.8 µM] | activation [5] 2.92% [at 30.8 µM]

CCN(C(=O)Cn1c(=O)oc2cc(Cl)ccc21)c1cccc(C(F)(F)F)c1
inactive: Potency [1] | Potency [2] | Potency [3] | Potency [4] | Potency [5]
